Assay results: PubChem BioAssay (Tox21)
Results filed as inconclusive are left out. Where a call stands in place of a potency, no number is given. Active and inactive are the calls of the source. Calls come from the whole dose curve; as a rule, active = well fitted cell-killing curve with a large enough effect in the repeat runs; inconclusive = weak or mixed curves, or effect the other way; inactive = no such curve, though single readings can be large or run the other way.
Potency is the fitted concentration of half-maximal effect.

Assay: qHTS assay to identify small molecule antagonists of the vitamin D receptor (VDR) signaling pathway - cell viability counter screen (AID 743225); note: nearly all actives have a fitted effect of over 50% in size
Conditions: VDR-bla HEK293T viability, CellTiter-Glo luminescence, 16 h; series mostly up to 61 µM
From the text: U.S. Tox21 Program National Center for Advancing Translational Sciences [NCATS] NIH Chemical Genomics Center [NCGC] U.S. Environmental Protection Agency [EPA] National Institutes of Environmental Health Sciences [NIEHS] National Toxicology Program [NTP] U.S. Food and Drug Administration [FDA] Tox21 Assay Overview: The vitamin D receptor (VDR), a member of nuclear hormone receptor superfamily, plays a critical role in calcium homeostasis and bone metabolism. It is also involved in cell differentiation and growth, and thrombogenicity. To identify the compounds that inhibit VDR signaling, the VDR-UAS-bla HEK 293T cell line (Invitrogen, Carlsbad, CA, USA) containing a beta-lactamase reporter gene under the control of an upstream activator sequence (UAS) was used to screen the Tox21 10K compound library. The cytotoxicity of the Tox21 compound library against the VDR-bla cell line was tested in parallel by measuring the cell viability using CellTiter-Glo assay (Promega, Madison, WI) in the same wells.
Tox21 Assay Protocol Summary: VDR-bla cells were dispensed at 2,000 cells/5 uL of assay medium per well into black wall/clear-bottom 1536-well plates using a Multidrop Combi (Thermo Fisher Scientific, Waltham, MA) dispenser. After the assay plates were incubated at a 37C and 5% CO2 for 4 h, 23 nL of compounds dissolved in DMSO, positive controls or DMSO only was transferred to the assay plate by a Pintool station (Kalypsys, San Diego, CA), followed by addition of 1 uL of 1-alpha, 25-Dihydroxy Vitamin D3 (3 nM, final concentration in the wells) using a Bioraptr Flying Reagent Dispenser (FRD) workstation (Beckman Coulter, Indianapolis, IN). The plates were incubated at 37C and 5% CO2 for 16 h, and then 1 uL of LiveBLAzerTM B/G FRET substrate was added using a Bioraptr FRD. The plates were incubated at room temperature for 2 h and fluorescence intensity was measured by an Envision plate reader (PerkinElmer, Shelton, CT). For cell viability readout that measures cytotoxicity, 3 ul/well of CellTiter-Glo reagent was added into the assay plates using a Bioraptr FRD. After 30 min incubation at room temperature, the luminescence intensity in the plates was measured using a ViewLux plate reader (PerkinElmer).
With `COc1ccc(-c2ccccc2)cc1NNC(=O)OC(C)C` the Potency was 51 µM (active). For `Clc1cccc(SC2CCNCC2)n1`, the Potency was “inactive”. In the case of `O=C(NC(=O)c1c(F)cccc1F)Nc1ccc(OC(F)(F)C(F)OC(F)(F)F)c(Cl)c1` (stereo not given), the Potency was “inactive”. With `COc1cc(Cl)c(OC)cc1Cl` the Potency was “inactive”. For `CCC(COC(=O)c1cc(OC)c(OC)c(OC)c1)(c1ccccc1)N(C)C` (stereo not given), the Potency was “inactive”. With `BrCC(Br)C1CCC(Br)C(Br)C1` (stereo not given) the Potency was “inactive”. For `CCCCc1c(C)nc(NCC)nc1OS(=O)(=O)N(C)C`, the Potency was “inactive”. With `CCC(Cl)CCl` (stereo not given) the Potency was “inactive”. With `O=C1NCN(c2ccccc2)C12CCN(CCCOc1ccc(F)cc1)CC2` the Potency was “inactive”. For `BrCCCCBr`, the Potency was “inactive”. In the case of `CCOS(C)(=O)=O`, the Potency was “inactive”. With `C=CCOC(C)=O` the Potency was “inactive”. For `Clc1ccc(C2(Cn3cncn3)CC(Br)CO2)c(Cl)c1` (stereo not given), the Potency was “inactive”. In the case of `CCOc1ccc(C(C)(C)COCc2cccc(Oc3ccccc3)c2)cc1`, the Potency was “inactive”. For `CCCCCCCCCC(=O)O[C@H]1CC[C@H]2[C@@H]3CCC4=CC(=O)CC[C@@H]4[C@H]3CC[C@]12C`, the Potency was “inactive”. In the case of `O=C(OC1CCCCC1)c1ccccc1C(=O)OC1CCCCC1`, the Potency was 32.6 µM (active). For `COC(=O)c1cncn1C(C)c1ccccc1` (stereo not given), the Potency was “inactive”. With `Clc1cccc2ccccc12` the Potency was “inactive”. For `Clc1cc(Cl)c(Cl)c(Cl)c1`, the Potency was “inactive”. For `Clc1cc(C(Cl)(Cl)Cl)cnc1Cl`, the Potency was “inactive”. With `CC(=O)C(C)(C)C` the Potency was “inactive”. With `C=CC[C@]1(O)CC[C@H]2[C@@H]3CCC4=CC(=O)CCC4=C3C=C[C@@]21C` the Potency was “inactive”. With `C=CC(=O)OCCCCO` the Potency was “inactive”. For `N#CCC#N`, the Potency was “inactive”. For `O=C(O)c1ccccc1C(=O)Nc1cccc2ccccc12`, the Potency was “inactive”. With `O=C(O)CC(Cl)C(=O)O` (stereo not given) the Potency was “inactive”. In the case of `CO[C@@H]1[C@H](OC(=O)NC(=O)CCl)CC[C@]2(CO2)[C@H]1[C@@]1(C)O[C@@H]1CC=C(C)C`, the Potency was “inactive”. With `O=S1(=O)OC(c2cc(Br)c(O)c(Br)c2)(c2cc(Br)c(O)c(Br)c2)c2ccccc21` the Potency was “inactive”. For `Brc1ccccc1`, the Potency was “inactive”. With `COP(=S)(OC)Oc1cc(Cl)c(I)cc1Cl` the Potency was “inactive”. For `C/C=C/C=O`, the Potency was “inactive”. For `O=C(N[C@H](c1ccccc1)[C@@H]1CN2CCC1CC2)c1c(Cl)ccc(C(F)(F)F)c1Cl`, the Potency was “inactive”. In the case of `N#Cc1ccc(Cl)cc1`, the Potency was “inactive”. In the case of `COP(=S)(Oc1cc(Cl)c(Br)cc1Cl)c1ccccc1` (stereo not given), the Potency was “inactive”. For `O=NN1CCCCCC1`, the Potency was “inactive”. For `C=COC(C)=O`, the Potency was “inactive”. For `Cl/C=C\C[N+]12CN3CN(CN(C3)C1)C2`, the Potency was “inactive”. With `CCn1cc[n+](C)c1` the Potency was “inactive”. In the case of `CCCN(CCC)c1c([N+](=O)[O-])cc(S(C)(=O)=O)cc1[N+](=O)[O-]`, the Potency was “inactive”. In the case of `Cc1ccc(-c2c(Cl)nc(C#N)n2S(=O)(=O)N(C)C)cc1`, the Potency was “inactive”.
